Test [1] in a line: ATG_TCF_b_cat_CIS: Attagene CIS-FACTORIAL HepG2 Assay for human T-Cell-Factor with beta-catenin (TCF/b-cat) (AID 2282965; active = hit-call score of the fitted dose curve at least 0.9, where 1 is the maximum; inactive = score below 0.9). As to conditions: HepG2 TCF/beta-catenin cis-reporter transcription, actives raise or lower the signal. An outline of the steps:
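Endogenous TCF/LEF activity read as reporter transcript level via RT-PCR and capillary electrophoresis fluorescence in transfected HepG2, 24 h exposure; gain or loss of signal fitted against DMSO controls.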

Test [2] can be described thus: ATG_TAL_CIS: Attagene CIS-FACTORIAL HepG2 Assay for human TAL Basal Promoter (AID 2282966; active = hit-call score of the fitted dose curve at least 0.9, where 1 is the maximum; inactive = score below 0.9;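 note: background control endpoint measuring basal TAL promoter reporter mRNA not a specific factor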). As to conditions: HepG2 Attagene cis-factorial TAL promoter reporter; actives raise or lower the signal. An outline of the steps:
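Human hepatoma HepG2 cells, transfected with promoter-regulated reporter units, were treated 24 h. Reporter transcript levels, measured through RT-PCR and capillary electrophoresis, were fitted for gain or loss relative to DMSO.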

A short description of test [3]: ATG_TGFb_CIS: Attagene CIS-FACTORIAL HepG2 Assay for human Transforming Growth Factor (TGF) (AID 2282967; active = hit-call score of the fitted dose curve at least 0.9, where 1 is the maximum; inactive = score below 0.9). Conditions: HepG2 Attagene CIS TGFb reporter, mRNA transcription; actives raise or lower the signal. A digest of the protocol:
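Liver HepG2 line, cis-factorial reporter panel, 24 h dosing. Quantitation: RT-PCR products labeled with 6-FAM, cut with HpaI, resolved by capillary electrophoresis; DMSO-referenced bidirectional analysis.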

For test [4], the target named is X-box-binding protein 1 (Homo sapiens) (UniProt P17861). Put plainly: ATG_Xbp1_CIS: Attagene CIS-FACTORIAL HepG2 Assay for human X-box Binding Protein 1 (XBP1) (AID 2282972; active = hit-call score of the fitted dose curve at least 0.9, where 1 is the maximum; inactive = score below 0.9). As to conditions: HepG2 XBP1 cis-element reporter, Attagene multiplex; actives raise or lower the signal. A digest of the protocol: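 Changes in reporter transcript abundance, read by RT-PCR and capillary electrophoresis, reflect endogenous transcription factor activity. Transfected HepG2 cells received compound for 24 hours; DMSO defined baseline for bidirectional analysis.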
Chain of X-box-binding protein 1 (Homo sapiens) (P17861 whole entry, looked up): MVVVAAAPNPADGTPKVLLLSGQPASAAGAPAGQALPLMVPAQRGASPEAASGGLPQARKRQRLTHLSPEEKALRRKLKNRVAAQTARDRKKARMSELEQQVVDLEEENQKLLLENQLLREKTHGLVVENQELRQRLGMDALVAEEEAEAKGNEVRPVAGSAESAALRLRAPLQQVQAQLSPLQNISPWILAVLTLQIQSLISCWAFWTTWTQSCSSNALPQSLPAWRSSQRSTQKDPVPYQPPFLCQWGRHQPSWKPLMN

Test [5] concerns the target Bile acid receptor (Homo sapiens) (UniProt Q96RI1). Put plainly: ATG_FXR_TRANS: Attagene TRANS-FACTORIAL HepG2 Assay for Farnesoid X Receptor (FXR) (AID 2282979).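 Note: hits raise reporter mRNA above DMSO so AC50 marks FXR activation.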 Conditions: HepG2 Attagene TRANS FXR-GAL4 reporter transcription. An outline of the steps: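 After 24 h chemical treatment of transfected HepG2 cells, GAL4-UAS reporter transcripts driven by an exogenous FXR-GAL4 fusion were measured by RT-PCR and capillary electrophoresis. Increases over DMSO were fitted.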

A short description of test [6]: ATG_M_06_TRANS: Attagene TRANS-FACTORIAL HepG2 Assay for M06 Transcription Factor (Internal Marker) (AID 2282983). As to conditions: HepG2 Attagene TRANS M06 internal marker reporter. An outline of the steps: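 Multi-reporter-transfected HepG2, 24 h treatment; reporter transcripts quantified via RT-PCR, primer-extension labelling and CE. DMSO-normalized gain-of-signal fit.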

Test [7] can be described thus: ATG_M_32_TRANS: Attagene TRANS-FACTORIAL HepG2 Assay for M32 Transcription Factor (Internal Marker) (AID 2282984). As to conditions: HepG2 Attagene TRANS M32 internal marker reporter. An outline of the steps: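 Cell-based TRANS-format assay in HepG2: exogenous chimeric GAL4 reporter units transiently expressed, compounds applied 24 h. Reporter mRNA detected by RT-PCR plus capillary electrophoresis; this readout is an internal background marker.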

Test [8] can be described thus: ATG_VDRE_CIS: Attagene CIS-FACTORIAL HepG2 Assay for human Vitamin D Receptor Element (VDRE) (AID 2282968; active = hit-call score of the fitted dose curve at least 0.9, where 1 is the maximum; inactive = score below 0.9). Conditions: HepG2 VDRE cis-reporter transcription, actives raise or lower the signal. An outline of the steps: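 Measures endogenous factor activity through cis-element-driven reporter transcripts in transiently transfected HepG2. Cells are treated 24 h; reporter mRNA is quantified by RT-PCR and capillary electrophoresis; fitting is bidirectional.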

Test [9] deals with Estrogen receptor (Homo sapiens) (UniProt P03372). Put plainly: ATG_ERa_TRANS: Attagene TRANS-FACTORIAL HepG2 Assay for human Estrogen Receptor alpha (ERa) (AID 2282970). Conditions: HepG2 Attagene TRANS ERa GAL4 reporter, mRNA. An outline of the steps:
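Signal derives from fluorescence of labelled reporter PCR fragments separated by capillary electrophoresis. HepG2 cells transiently carrying multiple GAL4-UAS reporter units were treated 24 hours, and induction above DMSO baseline was fitted as activity.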

The target of test [10] is Glucocorticoid receptor (Homo sapiens) (UniProt P04150). Put plainly: ATG_GR_TRANS: Attagene TRANS-FACTORIAL HepG2 Assay for human Glucocorticoid Receptor (GR) (AID 2282978).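 Note: activators score as hits since higher reporter transcript over DMSO is fitted.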 Conditions: HepG2 Attagene TRANS GR reporter, mRNA transcription. A digest of the protocol:
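HepG2 cells transiently transfected with GAL4-UAS reporter units and exogenous GR-Gal4 chimera, dosed 24 h. Reporter mRNA by RT-PCR, FAM labeling, HpaI digest and capillary electrophoresis; gain-of-signal fit versus DMSO.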

In test [11] the target is Oxysterols receptor LXR-beta (Homo sapiens) (UniProt P55055). Put plainly: ATG_LXRb_TRANS: Attagene TRANS-FACTORIAL HepG2 Assay for human Liver X Receptor beta (LXRb) (AID 2282981). As to conditions: HepG2 Attagene TRANS GAL4-LXRb reporter, mRNA. An outline of the steps:
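After 24 h of chemical treatment, transfected HepG2 cells yield total RNA; reporter cDNA is PCR-amplified, FAM-labelled, HpaI-cut and run on capillary electrophoresis. Signal reflects chimeric LXRb-Gal4 activity on GAL4-UAS reporters.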

A short description of test [12]: ATG_M_19_TRANS: Attagene TRANS-FACTORIAL HepG2 Assay for M19 Transcription Factor (Internal Marker) (AID 2282974). As to conditions: HepG2 Attagene TRANS-FACTORIAL M19 internal marker reporter. An outline of the steps: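 HepG2 transiently transfected with GAL4-UAS multiplex reporter constructs, exposed 24 h; reporter RNA quantified by RT-PCR, 6-FAM labeling, HpaI digestion and capillary electrophoresis; internal background marker fitted upward versus DMSO.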

Test [13] in a line: ATG_GAL4_TRANS: Attagene TRANS-FACTORIAL HepG2 Assay for GAL4 (Internal Marker) (AID 2282976). Conditions: HepG2 Attagene TRANS GAL4 internal marker reporter. An outline of the steps:
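Liver HepG2 line bearing multiplexed GAL4-UAS reporter constructs; 24 h chemical treatment. Transcripts were quantified as fluorescent fragments on capillary electrophoresis after RT-PCR and HpaI cut, with activity fitted upward from DMSO.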

Test [14] deals with Steroid hormone receptor ERR1 (Homo sapiens) (UniProt P11474). Put plainly: ATG_ERRa_TRANS: Attagene TRANS-FACTORIAL HepG2 Assay for human Estrogen-Related Receptor alpha (ERRa) (AID 2282971). As to conditions: HepG2 Attagene TRANS reporter, ERRa transactivation. An outline of the steps:
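Signal gain relative to DMSO for an ERRa-Gal4 chimeric receptor, read as reporter mRNA by RT-PCR/capillary electrophoresis. Human HepG2 liver cells, transient multiplex reporter transfection, 24 h chemical exposure.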

For test [15], the target named is Androgen receptor (Homo sapiens) (UniProt P10275). Put plainly: ATG_AR_TRANS: Attagene TRANS-FACTORIAL HepG2 Assay for human Androgen Receptor (AR) (AID 2282973). As to conditions: HepG2 Attagene TRANS-FACTORIAL AR reporter transcription. A digest of the protocol: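 Chimeric nuclear receptor–Gal4 activity was assessed in human HepG2 hepatocytes after 24 h chemical dosing. Induced reporter mRNA was detected via labelled RT-PCR fragments on capillary electrophoresis, and gain of signal was analysed against DMSO.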
Chain of Androgen receptor (Homo sapiens) (P10275 whole entry, looked up, the tested form may be a part): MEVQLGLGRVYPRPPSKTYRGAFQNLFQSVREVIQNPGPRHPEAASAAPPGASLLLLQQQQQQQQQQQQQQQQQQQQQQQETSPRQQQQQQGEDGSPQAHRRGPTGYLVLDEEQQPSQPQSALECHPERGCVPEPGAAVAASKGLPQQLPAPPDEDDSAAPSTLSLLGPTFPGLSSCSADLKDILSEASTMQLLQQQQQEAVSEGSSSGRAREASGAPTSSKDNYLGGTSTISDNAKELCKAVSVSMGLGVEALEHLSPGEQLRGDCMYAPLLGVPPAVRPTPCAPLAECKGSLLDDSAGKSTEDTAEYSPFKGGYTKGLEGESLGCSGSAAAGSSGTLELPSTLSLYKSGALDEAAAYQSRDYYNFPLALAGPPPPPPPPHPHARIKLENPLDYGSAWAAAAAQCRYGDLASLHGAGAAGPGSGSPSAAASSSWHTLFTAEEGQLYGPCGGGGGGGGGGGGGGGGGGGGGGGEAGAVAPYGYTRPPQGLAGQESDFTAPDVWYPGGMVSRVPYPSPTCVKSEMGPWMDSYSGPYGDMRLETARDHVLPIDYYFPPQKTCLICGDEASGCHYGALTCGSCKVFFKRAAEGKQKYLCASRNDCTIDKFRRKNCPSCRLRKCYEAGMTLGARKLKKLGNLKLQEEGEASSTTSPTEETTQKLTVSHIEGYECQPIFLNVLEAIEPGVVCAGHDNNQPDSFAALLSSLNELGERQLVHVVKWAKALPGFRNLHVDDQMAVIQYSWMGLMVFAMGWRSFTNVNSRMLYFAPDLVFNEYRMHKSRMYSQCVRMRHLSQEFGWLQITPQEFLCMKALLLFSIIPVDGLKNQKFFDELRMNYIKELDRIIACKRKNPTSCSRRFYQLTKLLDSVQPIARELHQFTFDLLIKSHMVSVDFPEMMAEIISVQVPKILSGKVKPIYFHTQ

For test [16], the target named is Hepatocyte nuclear factor 4-alpha (Homo sapiens) (UniProt P41235). Put plainly: ATG_HNF4a_TRANS: Attagene TRANS-FACTORIAL HepG2 Assay for human Hepatocyte Nuclear Factor 4 alpha (HNF4a) (AID 2282982). Conditions: HepG2 HNF4a transactivation reporter, mRNA readout. A digest of the protocol:
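Multiplexed reporter assay: transfected HepG2, 24 h exposure, total RNA → oligo(dT) RT → PCR → 6-FAM extension → HpaI digest → CE fluorescence. DMSO = negative control.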

The target of test [17] is Nuclear receptor subfamily 4 group A member 2 (Homo sapiens) (UniProt P43354). Put plainly: ATG_NURR1_TRANS: Attagene TRANS-FACTORIAL HepG2 Assay for human Nuclear Receptor Related Protein 1 (NURR1) (AID 2282985). Conditions: HepG2 Attagene TRANS reporter, mRNA readout. A digest of the protocol:
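Measures transcriptional activation by an exogenous NR-Gal4 chimera in transfected HepG2 liver cells. After 24 h, reporter RNA is reverse-transcribed, amplified and resolved by capillary electrophoresis; DMSO defines baseline.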

Test [18] concerns the target Estrogen-related receptor gamma (Homo sapiens) (UniProt P62508). Put plainly: ATG_ERRg_TRANS: Attagene TRANS-FACTORIAL HepG2 Assay for human Estrogen-Related Receptor gamma (ERRg) (AID 2282977).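 Note: hits increase reporter signal over DMSO so potencies reflect activators.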 As to conditions: HepG2 Attagene TRANS reporter, ERRg transactivation. An outline of the steps: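 Exogenous NR-Gal4 chimera activity was assessed in HepG2 cells bearing transfected GAL4-UAS reporters. After 24 h dosing, total RNA underwent RT-PCR, fluorescent primer extension and HpaI digestion before capillary electrophoresis, with gain of signal scored against DMSO.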

The source of these data is PubChem BioAssay (EPA / NIEHS).

Inconclusive results are not listed. Active and inactive are the calls of the source. Rule for the calls, unless noted: active = hit-call score of the fitted dose curve at least 0.9, where 1 is the maximum; inconclusive = response in the unintended direction; inactive = score below 0.9.

Chain of Steroid hormone receptor ERR1 (Homo sapiens) (P11474 whole entry, looked up, the tested form may be a part): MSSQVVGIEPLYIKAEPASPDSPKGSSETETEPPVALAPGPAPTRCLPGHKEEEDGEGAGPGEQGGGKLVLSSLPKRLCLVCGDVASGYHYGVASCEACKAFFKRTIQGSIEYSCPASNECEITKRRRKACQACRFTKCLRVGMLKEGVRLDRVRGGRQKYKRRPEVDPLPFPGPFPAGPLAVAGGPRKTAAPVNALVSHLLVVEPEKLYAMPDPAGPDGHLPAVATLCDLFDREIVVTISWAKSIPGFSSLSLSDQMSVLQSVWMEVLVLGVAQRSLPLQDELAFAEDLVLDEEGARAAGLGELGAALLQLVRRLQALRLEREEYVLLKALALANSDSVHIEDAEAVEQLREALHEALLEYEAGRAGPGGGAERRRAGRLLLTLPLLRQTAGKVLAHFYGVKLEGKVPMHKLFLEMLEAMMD
Chain of Glucocorticoid receptor (Homo sapiens) (P04150 whole entry, looked up, the tested form may be a part): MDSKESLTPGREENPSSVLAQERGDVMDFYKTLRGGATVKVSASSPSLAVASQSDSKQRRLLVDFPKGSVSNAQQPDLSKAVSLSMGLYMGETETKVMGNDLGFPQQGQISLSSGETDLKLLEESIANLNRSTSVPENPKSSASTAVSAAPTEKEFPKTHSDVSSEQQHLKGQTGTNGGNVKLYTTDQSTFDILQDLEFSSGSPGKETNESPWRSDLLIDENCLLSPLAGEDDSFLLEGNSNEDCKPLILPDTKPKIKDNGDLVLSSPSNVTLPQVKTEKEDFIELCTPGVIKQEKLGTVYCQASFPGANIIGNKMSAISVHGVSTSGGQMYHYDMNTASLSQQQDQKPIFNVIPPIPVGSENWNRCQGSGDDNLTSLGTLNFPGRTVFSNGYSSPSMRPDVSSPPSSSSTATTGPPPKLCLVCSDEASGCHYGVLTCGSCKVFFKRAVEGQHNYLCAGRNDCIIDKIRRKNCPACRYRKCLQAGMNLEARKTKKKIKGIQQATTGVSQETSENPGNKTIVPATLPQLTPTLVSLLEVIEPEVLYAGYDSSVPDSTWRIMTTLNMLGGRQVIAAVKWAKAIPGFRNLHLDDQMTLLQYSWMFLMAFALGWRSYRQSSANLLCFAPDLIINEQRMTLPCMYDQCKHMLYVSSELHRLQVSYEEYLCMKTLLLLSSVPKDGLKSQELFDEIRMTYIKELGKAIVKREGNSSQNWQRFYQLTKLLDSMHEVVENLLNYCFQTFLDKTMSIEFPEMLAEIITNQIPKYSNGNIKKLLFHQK
Chain of Bile acid receptor (Homo sapiens) (Q96RI1 whole entry, looked up, the tested form may be a part): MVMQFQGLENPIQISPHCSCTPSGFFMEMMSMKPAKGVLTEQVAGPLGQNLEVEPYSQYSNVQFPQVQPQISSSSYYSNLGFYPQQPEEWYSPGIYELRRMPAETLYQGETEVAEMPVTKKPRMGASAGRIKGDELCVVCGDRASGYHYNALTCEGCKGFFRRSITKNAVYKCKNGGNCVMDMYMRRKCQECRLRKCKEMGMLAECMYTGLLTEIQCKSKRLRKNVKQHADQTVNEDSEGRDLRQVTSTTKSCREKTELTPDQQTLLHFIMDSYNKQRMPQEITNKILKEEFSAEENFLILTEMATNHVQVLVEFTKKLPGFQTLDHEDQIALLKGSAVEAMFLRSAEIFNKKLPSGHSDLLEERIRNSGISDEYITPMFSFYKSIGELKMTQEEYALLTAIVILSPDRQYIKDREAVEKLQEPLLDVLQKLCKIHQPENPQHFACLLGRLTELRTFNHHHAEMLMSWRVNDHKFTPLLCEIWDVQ
Chain of Oxysterols receptor LXR-beta (Homo sapiens) (P55055 whole entry, looked up, the tested form may be a part): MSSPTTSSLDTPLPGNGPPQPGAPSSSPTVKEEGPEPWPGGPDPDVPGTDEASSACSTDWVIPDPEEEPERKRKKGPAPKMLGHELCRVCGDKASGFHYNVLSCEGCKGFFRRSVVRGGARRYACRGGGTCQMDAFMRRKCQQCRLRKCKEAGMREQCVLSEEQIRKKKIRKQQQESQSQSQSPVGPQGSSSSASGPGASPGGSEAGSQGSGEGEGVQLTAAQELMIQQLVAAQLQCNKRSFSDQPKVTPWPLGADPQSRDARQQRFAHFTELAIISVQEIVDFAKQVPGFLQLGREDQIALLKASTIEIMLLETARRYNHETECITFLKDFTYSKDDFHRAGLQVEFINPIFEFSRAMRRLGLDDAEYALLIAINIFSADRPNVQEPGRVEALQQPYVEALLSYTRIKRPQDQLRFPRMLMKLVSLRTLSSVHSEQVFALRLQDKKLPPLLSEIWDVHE
Chain of Estrogen receptor (Homo sapiens) (P03372 whole entry, looked up, the tested form may be a part): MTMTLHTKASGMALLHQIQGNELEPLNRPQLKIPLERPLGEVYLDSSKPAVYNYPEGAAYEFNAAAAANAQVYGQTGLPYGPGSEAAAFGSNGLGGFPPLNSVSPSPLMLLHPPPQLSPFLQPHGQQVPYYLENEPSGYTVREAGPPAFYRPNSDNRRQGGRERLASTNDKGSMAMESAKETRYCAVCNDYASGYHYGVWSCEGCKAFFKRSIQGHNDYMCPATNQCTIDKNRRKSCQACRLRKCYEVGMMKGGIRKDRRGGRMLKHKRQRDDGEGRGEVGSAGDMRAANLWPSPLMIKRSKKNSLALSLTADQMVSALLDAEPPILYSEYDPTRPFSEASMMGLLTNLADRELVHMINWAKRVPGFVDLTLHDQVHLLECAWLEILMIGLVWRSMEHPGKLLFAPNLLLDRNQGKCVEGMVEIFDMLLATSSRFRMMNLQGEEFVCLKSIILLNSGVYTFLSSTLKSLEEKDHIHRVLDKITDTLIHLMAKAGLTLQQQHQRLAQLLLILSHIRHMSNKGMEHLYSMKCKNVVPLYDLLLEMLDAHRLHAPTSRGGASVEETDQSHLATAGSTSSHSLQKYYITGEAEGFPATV
Chain of Estrogen-related receptor gamma (Homo sapiens) (P62508 whole entry, looked up, the tested form may be a part): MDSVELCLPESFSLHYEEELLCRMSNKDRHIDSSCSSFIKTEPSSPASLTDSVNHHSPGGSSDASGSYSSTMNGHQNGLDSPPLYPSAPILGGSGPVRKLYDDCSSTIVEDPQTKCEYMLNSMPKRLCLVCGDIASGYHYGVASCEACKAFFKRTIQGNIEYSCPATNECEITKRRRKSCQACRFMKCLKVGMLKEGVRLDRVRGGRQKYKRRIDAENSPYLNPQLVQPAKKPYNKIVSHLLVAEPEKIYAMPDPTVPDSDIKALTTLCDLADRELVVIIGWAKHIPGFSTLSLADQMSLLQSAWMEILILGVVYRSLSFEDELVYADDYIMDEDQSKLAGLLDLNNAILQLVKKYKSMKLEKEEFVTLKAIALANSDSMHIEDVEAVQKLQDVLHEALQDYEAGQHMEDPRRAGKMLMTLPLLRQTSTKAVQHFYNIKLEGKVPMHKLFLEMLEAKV
Chain of Nuclear receptor subfamily 4 group A member 2 (Homo sapiens) (P43354 whole entry, looked up, the tested form may be a part): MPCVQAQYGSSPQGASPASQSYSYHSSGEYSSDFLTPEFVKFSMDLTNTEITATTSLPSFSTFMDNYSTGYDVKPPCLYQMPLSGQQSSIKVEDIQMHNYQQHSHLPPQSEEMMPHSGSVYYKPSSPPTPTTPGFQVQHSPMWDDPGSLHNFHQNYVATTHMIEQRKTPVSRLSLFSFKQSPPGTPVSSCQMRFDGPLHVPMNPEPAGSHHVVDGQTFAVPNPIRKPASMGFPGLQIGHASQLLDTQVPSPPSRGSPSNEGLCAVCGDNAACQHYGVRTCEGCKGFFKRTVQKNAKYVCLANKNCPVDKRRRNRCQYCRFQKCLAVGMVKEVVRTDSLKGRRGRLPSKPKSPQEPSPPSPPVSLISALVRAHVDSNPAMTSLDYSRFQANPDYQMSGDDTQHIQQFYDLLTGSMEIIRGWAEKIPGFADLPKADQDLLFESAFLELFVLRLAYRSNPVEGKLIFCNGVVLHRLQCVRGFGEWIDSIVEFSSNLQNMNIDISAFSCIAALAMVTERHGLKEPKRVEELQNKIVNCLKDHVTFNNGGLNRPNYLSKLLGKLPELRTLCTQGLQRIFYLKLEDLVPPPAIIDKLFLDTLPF

Turning to `CC(C)(C)c1ccc(O)cc1`, the AC50 in test [1] was 148 µM (active); in [4], 171 µM (active). The outcome in test [2], in test [3], in test [5], in [6] and in test [7] was inactive.
Consider `Oc1ccc(I)cc1`, for which the compound was called inactive in [1], in [2], in test [3], in test [8], in test [4] and in test [10]. The call in test [5], in test [11], in test [6] and in test [7] was inactive. In addition, the AC50 in test [9] was 19.7 µM (active).
For the compound `NNC(N)=S`, the call in test [1], in test [2], in test [3], in [8], in test [4] and in [12] was inactive. The compound was called inactive in test [13], in test [10], in [5], in test [11] and in [6].
For `C=CC(=O)OCC(F)(F)C(F)F`, the AC50 was 89.3 µM (active) in [1] and 90.3 µM (active) in [8]. For the same compound, the call in [2], in [3], in [14], in [4], in test [15] and in test [13] was inactive. The result in test [10], in test [16], in test [6], in test [7] and in test [17] was inactive.
`COP(=O)(CCC(=O)NCO)OC`: the compound was called inactive in [1], in [2], in test [3], in test [8], in [14] and in [4]. The compound was classed as inactive in [15], in test [18], in test [10], in [5] and in test [6].
Take `CN(C)C(=O)Cl`: the call in [1], in [2], in test [3], in test [8], in [14] and in test [4] was inactive. Moreover, the call in [18], in test [10], in test [11], in [6] and in test [7] was inactive.
As for `O=[N+]([O-])c1cc(Cl)ccc1Cl`, the outcome in test [1], in [2], in test [3], in test [8], in test [9] and in test [4] was inactive. Besides, the result in test [10], in test [5], in test [6] and in test [7] was inactive.

Broadly, the AC50 is the midpoint of the concentration-response curve, whichever way the signal moves.
